Results taken from PubChem BioAssay (Tox21).
Where “and” joins values, the source holds several entries; their conditions need not be identical. Identical values can stand only once. Results filed as inconclusive are left out. Where a call stands in place of a potency, no number is given. Some compounds were tested as several samples or in several runs, with calls that do not always agree. Calls of active or inactive are those of the source. Calls come from the whole dose curve.

assay: qHTS assay to identify small molecule antagonists of the sonic hedgehog signaling (Shh) pathway (AID 1259369); settings: NIH/3T3 Gli1-Luc reporter, Shh antagonist, luminescence 24 h; series mostly up to 92.4 µM; note: nearly all actives have a fitted effect of over 45% in size
Text: U.S. Tox21 Program National Center for Advancing Translational Sciences [NCATS] NIH Chemical Genomics Center [NCGC] U.S. Environmental Protection Agency [EPA] National Institutes of Environmental Health Sciences [NIEHS] National Toxicology Program [NTP] U.S. Food and Drug Administration [FDA] Tox21 Assay Overview: The sonic hedgehog (Shh) pathway is essential for normal embryonic development. Dysregulation of the Shh pathway can cause severe developmental defects in organs. Therefore chemicals that interfere with the pathway are potential developmental toxicants. A cell line designated 3T3Gli1-Luc (DMB/OARSA/CFSAN/FDA, Laurel, MD), a NIH/3T3 derived clone containing stably integrated Gli1-Luc reporter is used to detect chemical interference of the Shh pathway, by changes in the expression of the firefly Luc gene under the control of the Gli1 transcriptional response element. This cell line was used to screen Tox21 libraries for identifying and prioritizing the potential developmental toxicants that interfere Shh pathway. Conditioned medium-stimulated mode was used to screen for chemicals inhibiting Shh signaling.
Tox21 Assay Protocol Summary: 3T3 Gli1-Luc cells were dispensed at 2,000 per well in 5uL of culture medium into white solid bottom 1536-well plates (Greiner Bio-One, Monroe, NC) using a Multidrop Combi (Thermo Scientific, Waltham, MA) dispenser. The assay plates were incubated at 37 C and 5% CO2 for 4hr, and then 23nL of compounds dissolved in DMSO and positive control were transferred using a Pintool station (Wako, San Diego, CA). The compound transfer was followed by the addition of 1ul conditioned medium or assay buffer using two separate tips of Flying Reagent Dispenser (FRD, Aurora Discovery, San Diego, CA). The assay plates were incubated at 37C and 5% CO2 for 24hr. For luciferase read, 4uL of Amplite Luciferase reporter gene assay reagent (AAT Bioquest, Inc. Sunnyvale, CA) was added to each well of the assay plates using FRD and incubated at room temperature for 30min. The luminescence signal was measured using a ViewLux plate reader (Perkin Elmer, Shelton, CT).
Potency is the fitted concentration of half-maximal effect.

Compound	Potency	activity change, negative = inhibition
CON(C)C(=O)Nc1ccc(Br)cc1	inactive	–
C[C@H]1CCCC(=O)CCC/C=C/c2cc(O)cc(O)c2C(=O)O1	14.8 µM (active) and inactive	–
CCNc1nc(Cl)nc(NC(C)(C)C)n1	0.969 µM (active)	–
C=C1C[C@@H]2[C@H](CC[C@]3(C)C(=O)CC[C@@H]23)[C@@]2(C)C=CC(=O)C=C12	6.68 µM (active)	–
Cc1cc(OC(=O)N(C)C)nn1C(=O)N(C)C	inactive	–
C[C@H](N)C(=O)c1ccccc1	inactive	–
N#CN=C1SCCN1Cc1ccc(Cl)nc1	inactive	–
CC(C)(C)NC[C@H](O)c1ccc(O)cc1Cl	inactive	–
Clc1cc2c(cc1Cl)Oc1cc(Cl)c(Cl)cc1O2	–	-6.77% [at 0.349 µM] (inactive)
CCOC1Oc2ccc(OS(C)(=O)=O)cc2C1(C)C (stereo not given)	inactive	–
O=C(CCl)NCO	inactive	–
CCCOC(=O)Cc1ccc(OCC(=O)N(CC)CC)c(OC)c1	inactive	–
ClCCCCCCCl	inactive	–
CCCC(C)(COC(N)=O)COC(N)=O	25.8 µM (active)	–
O=C1C2CC=CCC2C(=O)N1SC(Cl)(Cl)Cl (stereo not given)	inactive and 2.69 µM (active)	–
C#CCOC(=O)/C=C(C)/C=C/CC(C)CCCC(C)C (stereo not given)	inactive	–
C=C(Cl)CCl	inactive	–
CN(C)C(=O)Oc1cc(OC(=O)N(C)C)cc(C(O)CNC(C)(C)C)c1 (stereo not given)	inactive	–
C=CCc1cc(OC)c2c(c1)OCO2	inactive	–
COC[C@@H](NC(C)=O)C(=O)NCc1ccccc1	inactive	–

Compound	Potency	activity change, negative = inhibition
C[C@@H](N)[C@@H](O)c1ccccc1	inactive	–
CN(C)C1CCCCC1	inactive	–
Cc1ccc(-c2nc3ccc(C)cn3c2CC(=O)N(C)C)cc1	inactive	–
C/C(=N\NC(=O)Nc1cc(F)cc(F)c1)c1ncccc1C(=O)O	inactive	–
CCOP(=S)(OCC)Oc1ccc(Cl)cc1Cl	inactive	–
CCC(C)(C#N)N=NC(C)(C#N)CC (stereo not given)	inactive	–
COc1ccc2c(C(=O)c3ccc(Cl)cc3)c(C)n(CC(=O)O)c2c1	inactive	–
CCC1(c2ccccc2)CCC(=O)NC1=O (stereo not given)	inactive	–
O=CCCl	inactive	–
NC(=O)CS(=O)C(c1ccccc1)c1ccccc1 (stereo not given)	inactive	–
CC(Cl)(Cl)Cl	inactive	–
COc1cc(CC(C)N)cc(OC)c1OC (stereo not given)	inactive	–
NC(=O)OCCCc1ccccc1	inactive	–
CC1NCCOC1c1ccccc1 (stereo not given)	inactive	–
Brc1c(Br)c(Br)c(Br)c(Br)c1Br	–	-28% [at 8.39 µM] (inactive)
O=C(Cl)CCl	inactive	–
CN(CCO)CCO	inactive	–
O=c1[nH]oc2c1CCNC2	inactive	–
O=[N+]([O-])CCO	inactive	–
Cc1cccc2sc3nncn3c12	inactive	–
